Data taken from the supplement of paper PMC9334596.
Where “and” joins values, the source holds several entries; their conditions need not be identical. Equal entries are not always repeated. The full ranking holds about 5,300 compounds; the median of “PER2::LUC luminescence relative to vehicle control” is about 0.96, and the highest 2% start at about 1.3. The full list was thinned out, with the highest values kept by preference.

Test system: mPer2Luc MEF
Experiment: PER2::LUC luminescence relative to vehicle control (fold of vehicle); higher = higher PER2::LUC reporter signal
Details: 10 µM
In short: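 The reported values are PER2::LUC luminescence as fold of vehicle control in mouse embryonic fibroblasts carrying the mPer2Luc reporter. Cells were seeded at ~3000 per well in 384-well plates in DMEM with 10% FBS at 37 °C and 5% CO2, and compounds were added at 10 μM 48 h later. ONE-Glo luminescence was read 24 h and 30 h after treatment.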

| Compound | PER2::LUC luminescence (time after treatment 24 h) | PER2::LUC luminescence (time after treatment 30 h) |
| --- | --- | --- |
| COc1ccc(SC(=O)N[C@@H](CCC(=O)O)C(=O)O)cc1 | 0.852 | 0.909 |
| COc1cc(C)c(/C=C/C(C)=C/C=C/C(C)=C/C(=O)O)c(C)c1C | 1.82 | 2.04 |
| COc1ccc(C(OCCN2CCC[C@H](C(=O)O)C2)(c2ccc(OC)cc2)c2ccc(OC)cc2)cc1 | 0.855 | 1.04 |
| C[C@@H]1CCO[C@H]2Cn3cc(C(=O)NCc4ccc(F)cc4F)c(=O)c(O)c3C(=O)N12 | 1.35 and 1.15 | 1.4 and 1.2 |
| CC1(C)CC2C1CC[C@]1(CBr)CCC3C(CC(=O)O)C(=O)O[C@@]32C1 (stereo not given in full) | 1.04 | 0.929 |
| COCCOC(=O)C1=C(C)NC(C)=C(C(=O)OC(C)C)C1c1cccc([N+](=O)[O-])c1 (stereo not given) | 1.13 | 1.17 |
| CN(C)c1ccc2c(c1)OC(N)=C(C#N)C2c1cccc(C(F)(F)F)c1 (stereo not given) | 1.04 | 1 |
| COc1ccc2c(c1)C[C@H](C(=O)Nc1ccc(-c3cn[nH]c3)cc1OCCN(C)C)CO2 | 0.472 | 0.452 |
| Clc1ccc(COC(Cn2ccnc2)c2ccc(Cl)cc2Cl)c(Cl)c1 (stereo not given) | 1.04 and 0.591 | 1.29 and 1.01 |
| c1cc(NC2CCNCC2)nc(-c2cnc3ccccn23)c1 | 0.506 | 0.487 |
| COc1ccc2oc(-c3ccccc3)c(OC)c(=O)c2c1 | 1.54 | 1.73 |
| O=C(O)[C@@H]1C[C@H](CP(=O)(O)O)CCN1 | 1.03 | 0.992 |
| O=C1NC(=O)/C(=C\c2ccc3nccnc3c2)S1 | 1.2 | 1.23 |
| N[C@H](CCC(=O)O)C(=O)O | 1.1 | 1.01 |
| CCOC(=O)C1=C(C)NC(C)=C(C(=O)OC)C1c1cccc([N+](=O)[O-])c1 (stereo not given) | 1.06 and 0.626 | 1.37 and 0.715 |
| CC(CC(=O)O)C(N)C(=O)O (racemic) | 0.979 | 0.922 |
| COc1cc(C)c2c(=O)cc(-c3ccccc3)oc2c1 | 1.64 | 1.76 |
| COc1ccc(C2C(=O)c3ccccc3C2=O)cc1 | 1.08 | 1.36 |
| CCCCOC(=O)c1ccc(O)cc1 | 1.63 and 1.43 | 1.61 and 1.57 |
| O=C(O)c1cccc(CN2C(=O)/C(=C(\c3ccccc3)c3ccc(Cl)cc3)c3ccccc32)c1 | 1.09 | 1.03 |
| O=C(Nc1ccccc1)c1ccccc1O | 1.27 | 1.08 |
| O=C(O)/C=C/c1ccc(O)c(O)c1/C(=C\c1ccc(O)c(O)c1)C(=O)O | 1.15 | 1.02 |
| Cc1ccc(C(=O)Nc2ccc(S(=O)(=O)O)c3cc(S(=O)(=O)O)cc(S(=O)(=O)O)c23)cc1NC(=O)c1cccc(NC(=O)Nc2cccc(C(=O)Nc3cc(C(=O)Nc4ccc(S(=O)(=O)O)c5cc(S(=O)(=O)O)cc(S(=O)(=O)O)c45)ccc3C)c2)c1 | 0.964 and 0.875 | 0.981 and 0.97 |
| FC(F)(F)c1ccccc1-n1ccnc1 | 0.975 | 0.907 |
| FC(F)(F)c1cccc(-c2noc(-c3cc(-c4ccccc4)c(C(F)(F)F)s3)n2)c1 | 1.17 | 1.14 |

| Compound | PER2::LUC luminescence (time after treatment 24 h) | PER2::LUC luminescence (time after treatment 30 h) |
| --- | --- | --- |
| COc1cc(O)c(C(=O)/C=C/c2ccc(O)c(OC)c2)c(OC)c1 | 0.871 | 0.855 |
| Clc1ccc(C(Cn2ccnc2)OCc2ccc(Sc3ccccc3)cc2)c(Cl)c1 (stereo not given) | 0.905 | 1.06 |
| NCCCCCCCCCCNCCCN | 0.962 | 0.892 |
| Cc1noc(-c2ccc(-c3ccc(CC(=O)O)cc3)cc2)c1NC(=O)OC(C)c1ccccc1Cl (stereo not given) | 1.1 | 1.12 |
| O[C@H]1CCN2Cc3ccccc3N=C12 | 0.987 | 0.932 |
| CC[C@H](C)[C@H]1O[C@]2(C=C[C@@H]1C)C[C@@H]1C[C@@H](C/C=C(\C)[C@@H](O[C@H]3C[C@H](OC)[C@@H](O[C@H]4C[C@H](OC)[C@@H](O)[C@H](C)O4)[C@H](C)O3)[C@@H](C)/C=C/C=C3\CO[C@@H]4[C@H](OC)C(C)=C[C@@H](C(=O)O1)[C@]34O)O2 | 0.767 | 0.843 |
| CNc1ncnc2c1ncn2[C@H]1C[C@H](O)[C@@H](CO)O1 | 1.04 | 0.963 |
| CCNCCNC(=O)c1c(C)[nH]c(/C=C2\C(=O)Nc3ccc(F)cc32)c1C | 0.42 | 0.619 |
| Cc1cccc(/C=C/c2ccccc2)n1 | 1.35 | 1.16 |
| O=c1cc(-c2ccccc2)oc2cc(O)cc(O)c12 | 1.55 and 1.53 | 2.06 and 1.73 |
| CC(C)(C)c1ccc(S(=O)(=O)Nc2ccc(-n3ccnc3)cc2)cc1 | 1.15 | 1.26 |
| COc1ccc(/C=C/C(=O)c2cc(O)ccc2O)cc1 | 0.754 | 0.827 |
| CCCCCCCCCCCCCC[C@@H](O)[C@@H](O)[C@@H](CO)NC(C)=O | 1.07 | 1.04 |
| NCC(O)CC(=O)O (stereo not given) | 1.23 and 1.06 | 1.56 and 0.991 |
| CO/N=C(\C(=O)N[C@@H]1C(=O)N2C(C(=O)[O-])=C(C[n+]3ccc(N)n3CCO)CS[C@H]12)c1csc(N)n1 | 1.12 | 1.1 |
| C[C@@H](O)[C@H](NC(=O)c1ccc(C#Cc2ccc(CN3CCOCC3)cc2)cc1)C(=O)NO | 1.32 | 1.62 |
| O=[N+]([O-])c1cn(CCN2CCOCC2)cn1 | 0.977 | 0.974 |
| O=C(NCc1cccs1)c1cc2nc(-c3ccco3)cc(C(F)(F)Cl)n2n1 | 1.03 | 1.11 |
| CCOC(=O)c1sc(NC(=O)[C@H](C(C)C)n2c(=O)[nH]c3ccccc3c2=O)nc1C | 1.02 | 0.987 |
| OC[C@H]1O[C@@H](O[C@@H]2OC=C[C@H]3[C@H](O)[C@@H]4O[C@]4(CO)[C@@H]23)[C@H](O)[C@@H](O)[C@@H]1O | 1.04 | 1 |
| O=c1cc(-c2ccc(O)cc2)oc2cc(O)cc(O)c12 | 0.595 | 0.545 |
| COc1cc(-c2nc3ccccc3s2)ccc1O | 1.37 | 1.5 |
| COc1ccc([C@@H]2OC[C@@H]3[C@H]2CO[C@H]3c2ccc(OC)c(OC)c2)cc1OC | 1.05 | 1.07 |
| O=C(O)c1cc(=O)c2c(Cl)cc(Cl)cc2[nH]1 | 1.04 | 1 |
| CCCCc1ccc(NC(C)=O)c(C)c1 | 1.1 | 1.05 |
